Results taken from PubChem BioAssay.
The source made the active and inactive calls.

Columns and labels:
[1] = system: Plasmodium falciparum Sir2 (PF13_0152, Sir2A); assay: Plasmodium falciparum Sir2A binding compounds – biochemical, small-molecule microarray, 635 nm fluorescence, primary screen (AID 1098); details: fluorescence 635 nm, higher = more signal;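 also: score merges spot fluorescence intensity with its signal-to-noise ratio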
[2] = probe aDKK1 binding to arrayed compounds – biochemical, biotinylated probe, 635/667 nm fluorescence, primary screen (AID 1099); details: small-molecule microarray, higher = more signal;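 also: score merges 667nm spot fluorescence with signal to noise across triplicate slides; reference of the scale not given here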
[3] = probe aCHRDL2 binding to arrayed compounds – biochemical, biotinylated probe, 635/667 nm fluorescence, primary screen (AID 1100); details: small-molecule microarray, higher = more signal
[4] = change in splice reporter luminescence, either direction, cell-based, HEK293, spliceosome inhibition project, primary screen (AID 1101); details: HEK293 splicing luciferase reporter, 24 h, higher = more signal, called active from +8 up or from −8 down;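 also: HEK293 cells carrying a splicing-competent luciferase reporter gene; test concentration not given here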
[5] = target: Fibroblast growth factor 10 (Homo sapiens) (UniProt O15520); assay: compounds binding fibroblast growth factor 10 – biochemical, small-molecule microarray, 635 nm fluorescence, primary screen (AID 1102); details: FGF10 binding, fluorescence 635 nm, higher = more signal
[6] = system: glycogen synthase kinase-3 (GSK3A per assay name; protocol says GSK3B); assay: compounds binding glycogen synthase kinase-3 – biochemical, small-molecule microarray, 635 nm fluorescence, GSK3A, primary screen (AID 1103); details: fluorescence 635 nm, higher = more signal; also: the record names both GSK3A and GSK3B
[7] = target: Epidermal growth factor receptor (Homo sapiens) (UniProt P00533); assay: compounds binding epidermal growth factor receptor – biochemical, small-molecule microarray, 635 nm fluorescence, primary screen (AID 1104); details: EGFR binding, higher = more signal;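 also: score merges 667 nm emission intensity with spot signal to noise over triplicate slides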
[8] = target: Follistatin-related protein 3 (Homo sapiens) (UniProt O95633); assay: compounds binding follistatin-related protein 3 – biochemical, small-molecule microarray, 635 nm fluorescence, primary screen (AID 1105); details: FSTL3 binding, higher = more signal;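 also: score merges emission near 667 nm and signal to noise per printed spot across three slides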
[9] = target: Dickkopf-related protein 1 (Homo sapiens) (UniProt O94907); assay: small molecules binding DKK1 protein – biochemical, small-molecule microarray, 635 nm fluorescence scan, primary screen (AID 1106); details: higher = more signal;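 also: score merges emission near 667 nm with signal to noise over three replicate slides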
[10] = system: Inhibin beta A chain (activin A); assay: small molecules binding activin A – biochemical, small-molecule microarray, 635 nm fluorescence scan, primary screen (AID 1107); details: INHBA, higher = more signal;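 also: mouse activin A protein probed at 4.33 µg/mL on printed slides; score merges bound-protein fluorescence near 667 nm with spot signal-to-noise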

Chain of Dickkopf-related protein 1 (Homo sapiens) (O94907 whole entry, looked up): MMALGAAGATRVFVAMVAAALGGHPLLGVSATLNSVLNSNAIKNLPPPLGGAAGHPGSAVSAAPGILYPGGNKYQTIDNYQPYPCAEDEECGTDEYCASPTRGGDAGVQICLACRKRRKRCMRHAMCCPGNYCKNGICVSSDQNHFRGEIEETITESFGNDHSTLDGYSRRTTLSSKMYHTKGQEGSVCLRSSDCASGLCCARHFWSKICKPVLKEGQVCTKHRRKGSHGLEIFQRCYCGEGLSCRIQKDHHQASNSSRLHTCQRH
Chain of Fibroblast growth factor 10 (Homo sapiens) (O15520 whole entry, looked up): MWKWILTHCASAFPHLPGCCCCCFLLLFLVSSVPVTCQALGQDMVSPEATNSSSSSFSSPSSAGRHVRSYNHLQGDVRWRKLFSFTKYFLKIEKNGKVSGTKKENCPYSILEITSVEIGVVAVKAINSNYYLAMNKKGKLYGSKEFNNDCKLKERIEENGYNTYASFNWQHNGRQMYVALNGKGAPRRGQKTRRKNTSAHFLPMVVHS
Chain of Epidermal growth factor receptor (Homo sapiens) (P00533 whole entry, looked up): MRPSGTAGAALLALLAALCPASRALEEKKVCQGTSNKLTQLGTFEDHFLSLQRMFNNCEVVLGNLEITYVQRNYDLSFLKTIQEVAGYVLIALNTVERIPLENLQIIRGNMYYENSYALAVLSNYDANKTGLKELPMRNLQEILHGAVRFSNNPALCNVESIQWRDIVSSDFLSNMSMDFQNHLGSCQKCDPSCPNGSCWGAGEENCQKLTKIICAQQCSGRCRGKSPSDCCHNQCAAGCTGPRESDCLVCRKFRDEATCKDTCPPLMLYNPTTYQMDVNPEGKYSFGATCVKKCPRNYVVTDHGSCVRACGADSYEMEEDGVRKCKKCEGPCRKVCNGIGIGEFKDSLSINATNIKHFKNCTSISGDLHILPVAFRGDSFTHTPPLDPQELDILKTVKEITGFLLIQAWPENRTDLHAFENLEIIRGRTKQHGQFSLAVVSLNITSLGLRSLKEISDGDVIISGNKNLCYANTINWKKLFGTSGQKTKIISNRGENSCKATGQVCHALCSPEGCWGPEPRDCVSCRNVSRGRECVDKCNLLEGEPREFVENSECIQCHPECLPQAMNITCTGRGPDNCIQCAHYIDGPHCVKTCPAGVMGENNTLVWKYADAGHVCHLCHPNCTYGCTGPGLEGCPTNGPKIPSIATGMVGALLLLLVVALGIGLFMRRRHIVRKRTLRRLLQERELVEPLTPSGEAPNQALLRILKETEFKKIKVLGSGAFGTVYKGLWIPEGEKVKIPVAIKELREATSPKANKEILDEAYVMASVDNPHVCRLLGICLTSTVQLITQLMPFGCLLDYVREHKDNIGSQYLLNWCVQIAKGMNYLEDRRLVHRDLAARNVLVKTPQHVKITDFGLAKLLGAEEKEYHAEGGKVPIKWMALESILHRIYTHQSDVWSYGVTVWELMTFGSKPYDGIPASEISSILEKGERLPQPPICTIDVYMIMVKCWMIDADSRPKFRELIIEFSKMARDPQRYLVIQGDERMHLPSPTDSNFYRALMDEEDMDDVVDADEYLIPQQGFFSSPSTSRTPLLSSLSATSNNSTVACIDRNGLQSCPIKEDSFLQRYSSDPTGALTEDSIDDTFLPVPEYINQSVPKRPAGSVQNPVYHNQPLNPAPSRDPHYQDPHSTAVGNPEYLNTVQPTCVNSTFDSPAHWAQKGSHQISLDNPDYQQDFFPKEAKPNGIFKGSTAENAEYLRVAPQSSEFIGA
Chain of Follistatin-related protein 3 (Homo sapiens) (O95633 whole entry, looked up): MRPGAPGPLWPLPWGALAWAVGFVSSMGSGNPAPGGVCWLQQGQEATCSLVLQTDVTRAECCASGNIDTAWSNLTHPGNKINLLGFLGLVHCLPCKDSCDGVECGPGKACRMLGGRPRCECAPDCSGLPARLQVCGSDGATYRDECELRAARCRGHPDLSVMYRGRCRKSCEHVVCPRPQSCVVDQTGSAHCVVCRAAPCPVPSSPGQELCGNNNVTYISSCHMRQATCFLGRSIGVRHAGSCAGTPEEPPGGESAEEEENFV

SMILES	composite z-score [1]	composite z-score [2]	composite z-score [3]	z-score [4]	composite z-score [5]	composite z-score [6]	composite z-score [7]	composite z-score [8]	composite z-score [9]	composite z-score [10]
Cc1ccc(S[C@]2(C(=O)O)CC(=O)N(C(C)C)[C@@H]2c2ccc(CO)cc2)cc1	0.161	-0.11	0.34	-0.448 (inactive)	0.224	-0.207	-0.468	0.147	0.0142	0.754
[N-]=[N+]=Nc1ccccc1[C@H]1OC(c2ccc(OCCCO)cc2)=N[C@@]1(CCS(=O)(=O)c1ccccc1)C(=O)NCc1ccccc1	0.91	0.812	0.988	-0.431 (inactive)	1.18	1.32	0.258	1.14	0.584	1.05
NC(=O)N1C(=O)C2C(C1=O)C1C=C(CCCO)C2C(C2CC2)N1Cc1cc2c(cc1Br)OCO2 (stereo not given)	-0.267	-0.165	0.32	0.901 (inactive)	-0.395	-0.645	-0.376	-0.252	-0.891	0.943
CN(C)CCCCCCNC(=O)[C@@H]1C[C@@H]2C(=O)N3CCC[C@H]3C(=O)N2[C@@H]1c1ccc(O)cc1	0.609	0.381	0.234	-1.51 (inactive)	1.1	1.34	0.842	1.48	1.69	0.254
COC(=O)[C@@]1(Cc2ccccc2)[C@H]2c3cc(C(=O)N4CCCC4)n(Cc4c(CO)[nH]cc(C)c4=O)c3C[C@H]2CN1C(=O)c1ccccc1	0.893	0.896	1.24	0.796 (inactive)	0.303	0.132	0.113	0.0713	-0.135	1.27
O=C1NC(=O)C2C1C=CC(C(O)c1ccc(I)cc1)N2Nc1ccccn1 (stereo not given)	1.33	0.0824	0.464	1.04 (inactive)	-0.0548	-0.269	0.268	-0.0861	0.153	1.14
[N-]=[N+]=NCc1ccccc1[C@H]1OC(c2ccc(OCCCO)cc2)=N[C@@]1(Cc1ccccc1)C(=O)N1CCCCC1	1.14	0.344	0.574	-1.05 (inactive)	1.34	1.3	0.0201	0.79	0.428	0.522
CC(=CC1CCCCC1)[C@@H](NC(=O)c1cccnc1)c1ccc(-c2ccccc2)cc1	-0.178	-0.0066	0.849	0.772 (inactive)	-0.599	-1.11	-0.419	-0.195	-0.44	0.679
C=CCNC(=O)[C@H]1[C@@H]2C(=O)O[C@@H](c3ccccc3)[C@@H](c3ccccc3)N2[C@@H](c2ccc(OCCO)cc2)[C@]12C(=O)Nc1ccc(C#CCC(C(=O)OC)C(=O)OC)cc12	1.25	0.313	0.655	0.279 (inactive)	1.29	1.09	0.787	1.25	0.83	0.559
CC(C)NC(=O)[C@@]1(Cc2ccccc2I)c2ccccc2C(=O)N(Cc2ccccc2Cl)[C@H]1c1ccc(CO)cc1	0.972	0.13	0.156	-0.833 (inactive)	1.1	1.16	0.355	0.575	0.533	0.529
OB1C=CCC(CCc2ccccc2)O1 (stereo not given)	1.57	-0.246	0.0796	-0.817 (inactive)	-0.184	-0.428	0.0835	-0.544	-0.191	1.67
COC(=O)[C@@]1(Cc2ccccc2)[C@H]2c3cc(C(=O)N(C)C)n(Cc4ccc(OC)c(OC)c4)c3C[C@H]2CN1C(=O)c1ccccc1	0.0313	0.905	0.94	-4.08 (inactive)	1.44	0.454	0.568	0.609	-0.833	0.67
CCN(CC)c1ccc(N2CC=CC34O[C@@H]5/C=C\CCC(C)OC(=O)C5[C@H]3C(=O)N(CCCCCO)[C@@H]4C2=O)cc1 (stereo not given in full)	-1.01	-0.0549	0.288	0.292 (inactive)	-0.976	-1.02	-0.518	-0.669	-0.555	0.306
O[C@@H](Cc1ccccc1)[C@@H](/C=C/C1CC1)NCc1cccc(Cl)c1	1.2	0.081	1.31	-0.944 (inactive)	-1.46	-0.638	-1.14	-0.78	-1.61	0.157
C=CCN1Cc2ccccc2[C@@H]2OC(c3ccc(OCCCO)cc3)=N[C@]2(CCS(=O)(=O)c2ccccc2)C1=O	1.53	0.205	0.825	0.211 (inactive)	1.4	1.32	1.01	1.43	1.41	1.1
CCCCCCc1nc(-c2ccc(-c3ccc(Cl)c(Cl)c3)o2)c(C)c2c1[Si](C(C)C)(C(C)C)OC2	-0.0921	-0.233	-0.102	-1.62 (inactive)	-0.57	-0.555	-0.648	-0.374	-0.446	0.375

SMILES	composite z-score [1]	composite z-score [2]	composite z-score [3]	z-score [4]	composite z-score [5]	composite z-score [6]	composite z-score [7]	composite z-score [8]	composite z-score [9]	composite z-score [10]
COc1ccc([Si](C)(C)[C@@H]2[C@@H](CCn3cc(CCO)nn3)O[C@]3(C(=O)N(Cc4cccc(N5C(=O)c6cccc7cccc5c67)c4)c4ccccc43)[C@H]2C)cc1	0.686	-0.212	-0.197	-1.23 (inactive)	0.648	0.433	0.0345	0.922	0.135	0.546
COc1cc2c(cc1OC)CN(C(=O)[C@H]1[C@@H]3C(=O)O[C@@H](c4ccccc4)[C@@H](c4ccccc4)N3[C@@H](c3ccccc3OCCO)[C@]13C(=O)Nc1ccc(C#CCCO)cc13)CC2	1.37	-0.112	-0.294	-0.826 (inactive)	0.786	1.28	0.47	0.964	0.518	0.931
COc1ccc([Si](C)(C)[C@@H]2[C@@H](CC(=O)N3CCC[C@H]3CO)O[C@]3(C(=O)N(Cc4cccc(I)c4)c4ccccc43)[C@H]2C)cc1	0.541	0.0446	0.0665	-0.404 (inactive)	1.05	1.13	1.2	1.44	1.92	0.946
C=C(CCCC)/C(=C/C[C@H](OC(=O)c1ccncc1)c1ccc(OCCO)cc1)c1cc(C(=O)OC)ccc1OC	0.694	-0.172	-0.116	-1.14 (inactive)	0.752	-0.139	0.053	0.14	0.204	1.29
C=C(CCCC)C(=O)CC[C@@H](OC(C)=O)c1ccc(CO)o1	1.24	-0.269	-0.457	0.251 (inactive)	1.12	0.179	-0.353	0.523	0.0693	0.945
CCCC(=O)N(CCc1c[nH]c2ccccc12)[C@@H]1CC(C(=O)NCCO)=C[C@H](Oc2c(I)cc(CO)cc2OC)[C@H]1O	-0.575	-0.334	-0.516	-0.125 (inactive)	-0.0122	-0.431	0.164	0.0027	0.404	0.181
CO[C@H]1O[C@H](CO)[C@@H](OC(=O)Nc2ccccc2-c2ccccc2)[C@H](OC(=O)Nc2ccccc2-c2ccccc2)[C@@H]1OC(=O)Nc1ccccc1-c1ccccc1	1.63	0.408	0.625	0.389 (inactive)	1.43	1.12	-0.168	1.03	0.208	0.0923
CCC(CC)C(O)C1C=CC2C(=O)N(c3ccccc3)C(=O)C2N1Nc1ccccc1 (stereo not given)	1.52	1.29	1.15	-0.326 (inactive)	0.988	1.21	0.452	1.38	0.0269	0.555
C=CCN1C(=O)[C@]2(Cc3ccccc3)N=C(c3ccc(OCCCO)cc3)O[C@@H]2c2ccccc21	1.16	0.0729	0.795	-1.37 (inactive)	0.755	1.27	0.781	0.878	0.547	1.13
COC(=O)c1c2oc(c1C(=O)OC)C(=O)NC1(CCCCC1)c1cn(nn1)C[C@H](Cc1ccccc1)NC(=O)N[C@H](CO)CC2	-0.856	0.0173	-0.709	-0.365 (inactive)	1.15	0.386	0.0053	0.34	0.25	-0.007
COCCCNC(=O)[C@@H]1c2ccccc2C(=O)N(Cc2ccccc2)[C@H]1c1ccc(CO)cc1	0.698	0.698	0.655	-0.403 (inactive)	0.223	0.437	0.851	0.197	0.549	0.353
O=C1C2C=CC(C(O)C=Cc3ccc([N+](=O)[O-])cc3)N(Nc3ccccc3F)C2C(=O)N1c1ccccc1 (stereo not given)	0.808	0.468	0.831	0.755 (inactive)	1.13	1.28	0.464	1.13	0.0328	1.08
OCC1C=C(/C=C/c2ccccc2)CN1Cc1ccccc1Br (stereo not given)	1.1	0.296	-0.241	0.103 (inactive)	1.18	0.86	0.357	1.37	1.12	0.692
O=C1C2C=CC(C(O)c3cc(C(F)(F)F)cc(C(F)(F)F)c3)N(Nc3ccccc3)C2C(=O)N1c1ccccc1 (stereo not given)	1.24	0.723	0.433	-2.9 (inactive)	-0.239	0.22	-0.303	-0.154	-0.667	1.01
CCCCCN1CC=CC23O[C@@H]4C=CCOC(=O)[C@@H]4[C@H]2C(=O)N(C(C)CO)[C@@H]3C1=O (stereo not given in full)	1.4	-0.162	0.381	1.03 (inactive)	-0.571	-0.831	-1.44	-1.25	-0.693	-0.469
